Screening results: PubChem BioAssay, National Center for Advancing Translational Sciences (NCATS)
NS1 function inh: influenza NS1 inhibition. Potency, µM (series often up to 46.1 µM). hit rate 0.4% among 270,000; calls by dose curve; note: actives are rising curves; nearly all actives have a fitted effect of over 50% in size
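S. cerevisiae expressing influenza A NS1, grown in glucose, washed, then diluted 1:100 into pH 6.0 -URA galactose medium with 23 nl compound. Growth recovery read as OD600; NS1-free strain serves as control.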
Cycloheximide cs: affects cycloheximide protein synthesis inhibition readout, counter-screen; AID 2314; hit rate 12% among 300,000; max response, %; cell reporter, cycloheximide protein synthesis inhibition counterscreen; in the data active = max response mostly above about 13%, no sharp cut-off; inactive = mostly below about 14%; note: read at 38.3 µM for the half of the compounds with a filed dose
Shiga toxin inh: Shiga toxin inhibition; hit rate 9.2% among 290,000; inhibition, % at 38.7 µM; Vero cells, Shiga toxin protein synthesis inhibition reporter; in the data active = inhibition mostly above about 28%, no sharp cut-off; inactive = mostly below about 43%
Pf growth 48h: inhibits P. falciparum growth in the first generation, 48 h | P. falciparum luciferase growth in erythrocytes, 48 h | Potency, µM (highest dose often 28.7 µM), most hits filed as inhibitors | hit rate 5.9% among 310,000 | AID 504832
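Compounds are pin-transferred into medium, infected erythrocytes (2% hematocrit, 0.1% parasitemia final) are added, and plates sit one parasite generation at 37 C in 5% CO2. Detection reagent is then added and luminescence measured.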
Pf growth 96h: inhibits malaria parasite growth, 96 h. hit rate 6.9% among 320,000. Potency, µM (titrated, usually from 28.7 µM), usual class: inhibitors. P. falciparum luciferase reporter growth, 96 h
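Parasite growth measured via integrated firefly luciferase reporter in P. falciparum. Infected erythrocytes at 2% hematocrit, 0.05% parasitemia final were treated 96 hours at 37 C under 5% CO2, and luminescence was read.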
Large screens that a line does not name were inactive. Rows were chosen to be rich in hits. Some 21% of all compounds tested hit in one or more screens of this group. Unless noted, calls come from the whole dose curve; as a rule, active = well fitted inhibition curve with a large enough effect; inconclusive = small, poorly fitted or top-dose-only effect, or another doubt; inactive = no such curve, though single readings can be large or run the other way.

O=C(O)c1ccc2c(c1)C(=O)N([C@H](Cc1ccc(Cl)cc1)C(=O)O)C2=O	Pf growth 48h inconclusive (no result: NS1 function inh)
O=C1CC(C(F)(F)C(F)(F)C(F)(F)F)=Nc2ccccc2N1	none
COc1cc(/C=N/NC(=O)CN(Cc2ccco2)S(=O)(=O)c2ccccc2)ccc1O	Cycloheximide cs 17.7, Pf growth 96h inconclusive
COc1ccc(NC2=C(Cl)C(=O)N(CCc3ccccc3)C2=O)cc1	Cycloheximide cs 26
Clc1ccc2oc(-c3ccccc3)cc(=NCCCN3CCOCC3)c2c1	Cycloheximide cs 25, Shiga toxin inh 93, Pf growth 48h 4.7µM, Pf growth 96h inconclusive (no result: NS1 function inh)
Cc1ccc2c(c1)c1c(n2CC(O)Cn2ccnc2C)C(=O)CCC1 (configuration not stated)	Pf growth 48h inconclusive
CC(C)c1ccc(C(=O)CC2(O)C(=O)N(CN3CCOCC3)c3ccccc32)cc1 (configuration not stated)	Cycloheximide cs 39, Shiga toxin inh 64, Pf growth 96h 12µM
COc1ccc(/C=C/c2nnc(NC(=O)C(C)(C)C)s2)cc1	Cycloheximide cs 22
O=C(NCc1nc2ccccc2[nH]1)c1c(F)c(F)c(F)c(F)c1F	none
Cc1nn(-c2ccccc2)c(-c2ccccc2[N+](=O)[O-])c1C(=O)O	none
CN(C)c1nc(-c2ccccc2)ncc1S(=O)(=O)c1ccccc1	none
COc1ccc(OC)c(N=c2ssnc2Cl)c1	Pf growth 96h 1.7µM
CSC1=NSC2=NC(=O)/C(=C\c3cccs3)C(=N)N12	Cycloheximide cs 42.4, Shiga toxin inh 41.9
O=C(NC1CCCCCCC1)c1ccc2c(c1)OCO2	Cycloheximide cs 42, Shiga toxin inh 48
CCc1cc2c(=O)n(Cc3ccccc3)c(SC3CCOC3=O)nc2s1 (configuration not stated)	none (no result: NS1 function inh)
CCCc1cc(NC(=O)CCl)n(-c2ccccc2)n1	Pf growth 48h inconclusive, Pf growth 96h inconclusive
Cn1c(CO)cnc1SCc1ccc(Cl)cc1	Cycloheximide cs 20
CN(CCO)c1c2c(nc3cc(-c4cccc(F)c4)nn13)CCCC2	Cycloheximide cs 42.1, Pf growth 96h inconclusive
COc1ccc(/C=N/NC(=O)c2ccc(NC(C)=O)cc2)cc1COc1ccc(F)cc1F	none
Cc1cc(C(=O)CSc2nnc(-c3ccc(Cl)cc3)n2C)c(C)n1CC1CCCO1 (configuration not stated)	Pf growth 48h inconclusive
O=C(Cc1ccccc1F)Nc1cccc2cccnc12	Cycloheximide cs 24, Shiga toxin inh 29
CC(=O)OCC12COC3c4ccccc4OC(C)(CC1C)C3C2C (configuration not stated)	Pf growth 48h inconclusive, Pf growth 96h inconclusive (no result: NS1 function inh)
Cc1ccc(-n2ncc3c(NCc4ccccn4)ncnc32)c(C)c1	Pf growth 48h inconclusive, Pf growth 96h inconclusive
CC(C)CCn1c(SCC(N)=O)nc2c1c(=O)n(C)c(=O)n2C	Pf growth 96h inconclusive (no result: Pf growth 48h)
Cc1ccc2c(c1)Oc1ccc(NC(=O)CCCl)cc1C(=O)N2	Pf growth 48h inconclusive, Pf growth 96h 0.29µM (no result: NS1 function inh)
O=C(Cc1c(Cl)cccc1Cl)Nc1ccc(S(=O)(=O)Nc2ncccn2)cc1	none
Cc1ccc(NS(=O)(=O)c2ccc(CCC(=O)NC3CC3)cc2)cc1	none (no result: Pf growth 96h)
O=C(COc1coc(CN2CCN(c3ccccc3)CC2)cc1=O)Nc1cccc(F)c1	Pf growth 96h inconclusive (no result: NS1 function inh, Cycloheximide cs, Shiga toxin inh)
COc1ccc(NS(=O)(=O)c2ccc3oc(Nc4ccc5c(c4)OCCO5)nc3c2)cc1	Cycloheximide cs 30.1, Shiga toxin inh active
Cc1cccc(OCCn2c(CCCO)nc3ccccc32)c1	Pf growth 48h 15µM, Pf growth 96h inconclusive
CCc1ccc(N2C(=O)C3CCCN3C2=S)cc1 (configuration not stated)	Shiga toxin inh 52, Pf growth 48h inconclusive
O=C(c1ccco1)N1N=C(c2ccncc2)CC1(O)C(F)(F)F (configuration not stated)	Pf growth 96h 5.2µM
CC(=O)Nc1cccc(NC(=O)CSc2ccc(-c3ccco3)nn2)c1	Pf growth 48h inconclusive, Pf growth 96h 9.3µM
O=C(NC1CCCCC1)C(c1ccncc1)N(C(=O)c1csnn1)c1ccc(F)cc1 (configuration not stated)	none
